# This excerpt belongs to a sample that is enriched for the strongest signals.
# B1: SIGNR8 (Mus musculus) (protein)
# chain: MAGEPEFHQSKNHEEEVTSGEQGFAEHDPEGLICSSKSLQGHLTQVPWLLLLLISLGLFLLMLATLVQVSRIRAYSQGQTQDQQGSSSLDKVAVPREQTHSGLEQIQQIQQQLTQFNASLAGLCRPCPWDWELFQGSCYLFSRTLGSWETSASSCEDLGAHLVIVNSVSEQRFMKYWNVRKNQRSWIGLSDHIHEGSWQWVDGSALKFSFWKEGEPNNDGDEDCVELFMDDWNDNKCTEQNFWVCEQPSAPCPHH
# B2: CREG (Mus musculus), O88668 (protein)
# chain: MAARAPELARSLLAALLAPALVALLVSPASGRGGRDHGDWDVDRRLPPLPPREDGPRVARFVTHVSDWGSLATISTIKEVRGWPFADIISISDGPPGEGTGEPYMYLSPLQQAVSDLQENPEATLTMSLAQTVYCRNHGFDPQSPLCVHIMMSGTVTKVNKTEEDYARDSLFVRHPEMKHWPSSHNWFFAKLKISRIWVLDYFGGPKVVTPEEYFNVTLQ
# Key:
# Experiment in all cases: glycan array binding signal (z-score within array); higher = stronger binding
# Conditions in all cases: glycan notation: IUPAC condensed, linker removed
# Fuc(a1-2)[Gal(a1-3)]Gal = molecular target: Fuc(a1-2)[Gal(a1-3)]Gal
# How it was run: (§1)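 Negative Z-scores can be read as non-binding. The Z-score is calculated within each array and then averaged across arrays of one protein sequence at different concentrations or buffers and across linkers. Arrays, 3228 in all, were curated from the Consortium for Functional Glycomics database and kept only where the protein sequence was available.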
# [1] = molecular target: Fuc(a1-2)[Gal(a1-4)]Gal(b1-4)GlcNAc
# How it was run: as §1
# [2] = molecular target: Fuc(a1-2)[GalNAc(a1-3)]Gal(b1-4)[Fuc(a1-3)]GlcNAc
# How it was run: as §1
# [3] = molecular target: Fuc(a1-3)[Gal(b1-4)]GlcNAc(b1-4)Gal(b1-4)[Fuc(a1-3)]GlcNAc
# How it was run: as §1
# [4] = molecular target: Fuc(a1-3)[GalNAc(b1-4)]GlcNAc
# How it was run: as §1
# Gal(a1-3)Gal = molecular target: Gal(a1-3)Gal
# How it was run: as §1
# Gal(a1-3)Gal(b1-4)GlcNAc = molecular target: Gal(a1-3)Gal(b1-4)GlcNAc
# How it was run: as §1
# [5] = molecular target: Gal(a1-3)[Gal(a1-4)]Gal(b1-4)GlcNAc
# How it was run: as §1
# Gal(b1-3)Gal = molecular target: Gal(b1-3)Gal
# How it was run: as §1
# [6] = molecular target: Gal(b1-3)GalNAc(b1-4)[Neu5Ac(a2-3)]Gal(b1-4)Glc
# How it was run: as §1
# [7] = molecular target: Gal(b1-3)GlcNAc(b1-3)Gal(b1-4)Glc
# How it was run: as §1
# [8] = molecular target: Gal(b1-3)[Neu5Ac(b2-6)]GalNAc
# How it was run: as §1
# [9] = molecular target: Gal(b1-4)GlcNAc(b1-3)Gal(b1-4)GlcNAc(b1-3)Gal(b1-4)GlcNAc
# How it was run: as §1
# [10] = molecular target: Gal(b1-4)GlcNAc(b1-6)[Gal(b1-3)]GalNAc
# How it was run: as §1
# GalNAc(a1-3)Gal = molecular target: GalNAc(a1-3)Gal
# How it was run: as §1
# [11] = molecular target: GlcNAc(b1-3)Gal(b1-4)GlcNAc
# How it was run: as §1
# Man(a1-3)[Man(a1-6)]Man = molecular target: Man(a1-3)[Man(a1-6)]Man
# How it was run: as §1
# [12] = molecular target: Neu5Ac(a2-3)Gal(b1-3)[Fuc(a1-4)]GlcNAc(b1-3)Gal(b1-4)[Fuc(a1-3)]GlcNAc
# How it was run: as §1
# [13] = molecular target: Neu5Ac(a2-3)[GalNAc(b1-4)]Gal(b1-4)Glc
# How it was run: as §1
# [14] = molecular target: Neu5Ac(a2-3)[GalNAc(b1-4)]Gal(b1-4)GlcNAc
# How it was run: as §1
# Neu5Ac(a2-6)Gal(b1-4)Glc = molecular target: Neu5Ac(a2-6)Gal(b1-4)Glc
# How it was run: as §1
# [15] = molecular target: Neu5Gc(a2-3)Gal(b1-3)[Fuc(a1-4)]GlcNAc
# How it was run: as §1
Binder,glycan array binding signal (z-score) (Fuc(a1-2)[Gal(a1-3)]Gal),glycan array binding signal (z-score) [1],glycan array binding signal (z-score) [2],glycan array binding signal (z-score) [3],glycan array binding signal (z-score) [4],glycan array binding signal (z-score) (Gal(a1-3)Gal),glycan array binding signal (z-score) (Gal(a1-3)Gal(b1-4)GlcNAc),glycan array binding signal (z-score) [5],glycan array binding signal (z-score) (Gal(b1-3)Gal),glycan array binding signal (z-score) [6],glycan array binding signal (z-score) [7],glycan array binding signal (z-score) [8],glycan array binding signal (z-score) [9],glycan array binding signal (z-score) [10],glycan array binding signal (z-score) (GalNAc(a1-3)Gal),glycan array binding signal (z-score) [11],glycan array binding signal (z-score) (Man(a1-3)[Man(a1-6)]Man),glycan array binding signal (z-score) [12],glycan array binding signal (z-score) [13],glycan array binding signal (z-score) [14],glycan array binding signal (z-score) (Neu5Ac(a2-6)Gal(b1-4)Glc),glycan array binding signal (z-score) [15]
B1,2.32,3.32,-0.386,-0.385,-0.369,2.62,3.18,4.59,4.35,-0.329,-0.386,-0.394,1.7,2.18,-0.329,-0.398,-0.373,-0.393,-0.4,-0.4,-0.394,
B2,,,,,,,,,,,,,,,,,,,,,,-0.132

# From the supplement of paper PMC8728848
